High-throughput results (PubChem)
KKLEB tox: CF airway cell cytotoxicity counter-screen. KKLEB CF airway cells viability, ATPlite luminescence, overnight; stronger effect = lower value; cells stimulated with P. aeruginosa culture filtrate. activity change (cytotoxicity), % at 5 µM. hit rate 0.36% among 360,000;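 active means corrected activity change at or below -50% at 5 µM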
Peg3 promoter: Peg3 promoter activity inhibition | HeLa PEG-Prom luciferase reporter, luminescence, overnight | inhibition, % at 20 µM | hit rate 1.7% among 360,000 | AID 588405;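 active means inhibition of at least 50% at 20 µM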
CF NFkB block: inhibitors of cystic fibrosis induced NF-kB; KKLEB NF-kB-GFP reporter, PAF-induced, GFP fluorescence overnight; inhibition, % at 5 µM; hit rate 0.86% among 360,000; AID 588850;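 active means at least 50% inhibition at 5 µM, scaled per plate between neutral and stimulator controls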;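 further: PAF is a Pseudomonas aeruginosa culture filtrate used as stimulus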
Shn3 inh set2: inhibitors of Schnurri-3 3'UTR reporter in osteoblasts; Clone20 osteoblast Shn3 3'UTR firefly luciferase, 24 h; inhibition, % at 12.5 µM; hit rate 0.52% among 360,000; AID 588674;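 active means mean inhibition of at least 75% with every replicate also reaching 75%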
HIF-2a inh: blocks HIF-2a reporter activity. 786-0 RCC cells HIF-2a reporter, luciferase luminescence, overnight. inhibition, % at 18.8 µM. hit rate 0.72% among 360,000. AID 624352;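 active means inhibition of the luminescence signal of 40% or more relative to plate controls, in a single-dose primary screen at 18.75 µM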
MITF TRPM1 inh: reduces MITF-dependent TRPM1 promoter luciferase signal. SK-MEL-5 TRPM1 promoter luciferase, 24 h. inhibition, % at 12.5 µM. hit rate 0.83% among 330,000. AID 488899;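 active means mean inhibition across replicates of 60% or more, whatever share of single replicates reaches that level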
A number is an active result; – = inactive; ? = inconclusive; · = no result shown. Hits are enriched below; roughly 2.7% of the tested compounds scored in any of these assays.

SMILES	KKLEB tox	Peg3 promoter	CF NFkB block	Shn3 inh set2	HIF-2a inh	MITF TRPM1 inh
N/C(=N\OC(=O)c1ccc(Cl)c([N+](=O)[O-])c1)c1ccccc1	–	75.1	–	–	–	–
C=C1C(=O)C=C2CN(C(=O)c3ccccc3)[C@@](Cc3ccc(F)cc3)(C(=O)OC)[C@@H]12	-91.2	99.4	75.0	95.2	97.2	99.3
COc1ccc(S(=O)(=O)Nc2ccccc2OC)cc1NC(=O)c1cc2ccccc2oc1=O	-55	–	58	–	–	–
CCCN1CCC(NCc2cn(C)nc2-c2ccc(Oc3ccccc3)cc2)CC1	–	–	–	–	–	85.8
CCCCc1ccc(C2C3=C(CC(C)(C)CC3=O)NC3=C2C(=O)c2ccccc23)cc1 (configuration not stated)	–	–	–	–	–	–
CN(C)CCOc1ccc(-c2c(-c3ccccc3)sc3ccccc23)cc1	-89.2	100.2	82.3	–	–	61.0
COc1cc(/C=N/N=C2/NC(=O)C(CC(=O)O)S2)ccc1OCc1ccc(Cl)cc1 (configuration not stated)	–	–	–	–	–	–
O=C(Nc1ccc(OC(F)F)cc1)c1ncc(Cl)c(Cl)c1Cl	–	–	–	–	–	–
Oc1ccccc1C(Nc1nccs1)c1ccc2cccnc2c1O (configuration not stated)	–	–	–	93	–	–
Cc1ccc(NC(=O)c2ncn(CCCNCCCN3CCCC3=O)n2)cc1C	–	–	–	–	–	–
CCN(CC)CCNC(=O)c1cc(-c2ccc(Br)s2)nc2ccccc12	–	101.3	–	–	–	–
Cc1ccc(NC(=O)c2cc(N3C(=O)C=CC3=O)ccc2Cl)cc1C	–	80	–	–	–	–
COc1ccccc1/C=C/C1(C(=O)NC2CCCC2)CC(=O)N1c1ccc(F)cc1 (configuration not stated)	-77	–	80	–	–	–
COc1c(C)cccc1C(=O)Nc1ccc(N2CCN(C(=O)c3ccccc3C)CC2)cc1	–	–	–	–	–	–
CC(C)Sc1cc(N2CCOCC2)nc(-c2ccc(Cl)cc2)n1	–	–	–	–	–	–
Cc1ccc(C)c(N2CCN(CCCNC(=O)Cn3cccc3C(=O)c3ccccc3C)CC2)c1	–	107.3	–	–	–	–
CCn1cc(/C=C/c2cc[n+](C)cc2)c2ccccc21	–	–	–	–	–	–
Cc1cccc(OCC(=O)NCCNC(=O)c2ccccn2)c1	–	–	–	–	–	–
CCOc1cc(CNCCCN2CCOCC2)cc(Cl)c1OCC(=O)NC(C)(C)C	–	–	–	–	–	–
Cc1cccc(C(=O)NCCN2CCN(c3ccccc3)CC2)c1	–	–	–	–	–	–
COC(=O)c1sccc1NC(=O)c1cccc(F)c1	–	–	–	–	–	–
CCOc1ccc(/C=C/C(O)=C2/C(=O)NC3(C)CC2c2ccccc2O3)cc1OC (configuration not stated)	–	–	–	–	–	–
CCCCCCN(C(=O)CCl)c1ccccc1	-68.3	–	84.9	–	–	–
CCc1cccc2c1Sc1ccccc1CC2N1CCNCC1 (configuration not stated)	–	111.3	–	–	–	80.7
COc1ccc(-c2nn(-c3ccccc3)cc2/C=N/NC(=S)NC(C)C)cc1OC	–	–	–	–	–	–
SMILES	KKLEB tox	Peg3 promoter	CF NFkB block	Shn3 inh set2	HIF-2a inh	MITF TRPM1 inh
OCCN(CCO)c1ccc(C(c2ccccc2Cl)c2ccc(N(CCO)CCO)cc2Cl)c(Cl)c1	–	59	–	–	–	–
CCCCC[C@H](O)/C=C/C1C(=O)C=C[C@H]1C/C=C\CCCC(=O)OC (some centres not stated)	–	94.6	–	–	–	63.6
CN(C(=O)COC(=O)Cn1cnc2ccccc21)C1CCCCC1	–	–	–	–	–	–
OC(c1cc(-c2cccc(Cl)c2)nc2ccccc12)C1CCCCN1 (configuration not stated)	–	103.9	–	90.0	–	98.5
COc1ccc2nc(C)cc(SCC(=O)N/N=C/c3ccccc3)c2c1	–	–	–	–	–	–
NC(Cc1ccccc1)c1csc(NC(=O)Nc2ccccc2Oc2ccccc2)n1 (configuration not stated)	–	103.6	–	?	–	·
